Screening data as filed in PubChem.
Cycloheximide cs = affects cycloheximide protein synthesis inhibition readout, counter-screen; max response, %; hit rate 12% among 300,000; AID 2314; cell reporter, cycloheximide protein synthesis inhibition counterscreen; in the data active means max response mostly above about 13%, no sharp cut-off; inactive means mostly below about 14%; further: read at 38.3 µM for the half of the compounds with a filed dose; 0% is about no effect
LmPK inh = inhibitors of Leishmania mexicana pyruvate kinase | Q27686 | purified LmPK, Kinase-Glo ATP luminescence, 1 h | Potency, µM (highest dose often 57.5 µM), for the others: at the highest dose activity change, negative = inhibition, actives largely listed as inhibitors | hit rate 0.37% among 290,000 | AID 1721; further: potency means the concentration at half of the fitted maximal effect; on the % scale 0 is the no-effect control and ±100 the full control effect
Target sequence (Q27686 whole entry, looked up): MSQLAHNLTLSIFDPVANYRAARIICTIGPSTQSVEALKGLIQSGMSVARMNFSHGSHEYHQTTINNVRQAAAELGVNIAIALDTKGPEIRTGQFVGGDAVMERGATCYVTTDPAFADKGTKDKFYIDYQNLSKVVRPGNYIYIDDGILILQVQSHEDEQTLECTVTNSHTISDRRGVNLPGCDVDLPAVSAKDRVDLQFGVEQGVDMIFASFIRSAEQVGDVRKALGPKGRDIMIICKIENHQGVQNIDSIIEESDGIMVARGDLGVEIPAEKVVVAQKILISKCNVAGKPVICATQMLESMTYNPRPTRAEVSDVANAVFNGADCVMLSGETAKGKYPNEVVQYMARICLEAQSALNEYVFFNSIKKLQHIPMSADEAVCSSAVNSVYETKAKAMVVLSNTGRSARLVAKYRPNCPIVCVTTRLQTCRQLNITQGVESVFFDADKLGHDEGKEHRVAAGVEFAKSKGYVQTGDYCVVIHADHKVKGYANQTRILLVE
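Pyruvate kinase activity monitored as ATP production (luciferase luminescence). Conditions: 0.1 nM enzyme, 0.5 mM PEP, 0.1 mM ADP, 1 h, RT; normalized against uninhibited and no-enzyme wells.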
Shiga inhibitor = Shiga toxin inhibition | Vero cells, Shiga toxin protein synthesis inhibition reporter | inhibition, % at 38.7 µM | hit rate 9.2% among 290,000; in the data active means inhibition mostly above about 28%, no sharp cut-off; inactive means mostly below about 43%; further: 0% is about no effect
Pf growth 96h = inhibits malaria parasite growth, 96 h. P. falciparum luciferase reporter growth, 96 h. Potency, µM (highest dose often 28.7 µM), for inactives: top-dose activity change, negative = inhibition, hits mostly inhibitors. hit rate 6.9% among 320,000. AID 504834; further: potency means the concentration at half of the fitted maximal effect; on the % scale 0 is the no-effect control and ±100 the full control effect
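Parasite growth measured via integrated firefly luciferase reporter in P. falciparum. Infected erythrocytes at 2% hematocrit, 0.05% parasitemia final were treated 96 hours at 37 C under 5% CO2, and luminescence was read.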
Pf growth 48h = inhibits P. falciparum growth in the first generation, 48 h | P. falciparum luciferase growth in erythrocytes, 48 h | Potency, µM (series often up to 28.7 µM), without a hit: top-dose activity change, negative = inhibition, most hits filed as inhibitors | hit rate 5.9% among 310,000 | AID 504832; further: potency means the concentration at half of the fitted maximal effect; on the % scale 0 is the no-effect control and ±100 the full control effect
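First compound was added to culture medium, then infected red cells at 0.1% parasitemia and 2% hematocrit (final). After incubation at 37 C under 5% CO2, luciferase detection reagent was dispensed and light output recorded.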
Starred values were filed as active, the others as inactive; [ ] = another dose, or the depositor's remark. Compounds with a hit are over-represented: about 22% of the library has one in this group of screens. Unless noted, the call rests on the fitted dose curve; in most records, active means well fitted inhibition curve with a large enough effect; inconclusive means small, poorly fitted or top-dose-only effect, or another doubt; inactive means no such curve, though single readings can be large or run the other way.

What do the screens show for `CC1CCCN(S(=O)(=O)c2ccc(S(=O)(=O)N3CCCN(Cc4ccccc4)C3)cc2)C1` (centres undefined)?
Cycloheximide cs: -4; LmPK inh: 10%; Shiga inhibitor: -13

What do the screens show for `CCN(CC)C(=O)COc1coc(CN2CCN(c3ccccc3F)CC2)cc1=O`?
Cycloheximide cs: -2; LmPK inh: -9%; Shiga inhibitor: -3; Pf growth 96h: 9.3µM*; Pf growth 48h: -7%

Results for COc1ccccc1C(=O)NC1CCSc2ccccc21 (centres undefined) ?
Cycloheximide cs: -1; LmPK inh: -1%; Shiga inhibitor: -19; Pf growth 96h: inconclusive; Pf growth 48h: -24%

What do the screens show for `COc1ccc(C(=O)N2CCN(c3nc(C4CC4)nc4sc(C)c(C)c34)CC2)cc1`?
Cycloheximide cs: -2; LmPK inh: 1%; Shiga inhibitor: -12; Pf growth 96h: -16%; Pf growth 48h: 12µM*

Results for Cc1cc(C)cc(N2C(=O)CC(Sc3ncn[nH]3)C2=O)c1 (centres undefined) ?
Cycloheximide cs: -2; LmPK inh: -3%; Shiga inhibitor: -18; Pf growth 96h: inactive; Pf growth 48h: -8%

Results for C[C@H]1Cc2c(COc3ccccc3)nc3c(c2CO1)CN(C(=O)NCCc1c[nH]c2ccccc12)CC3 ?
LmPK inh: -3%[11.5 µM]

Results for Cc1nnc2c(SC(C)C)nc3ccccc3n12 ?
Cycloheximide cs: -6; LmPK inh: 0%; Shiga inhibitor: -3; Pf growth 96h: 347%; Pf growth 48h: -28%

What do the screens show for `O=C(NCC(c1ccco1)N1CCN(c2ccccc2)CC1)OCc1ccccc1` (centres undefined)?
Cycloheximide cs: 11; LmPK inh: 6%; Shiga inhibitor: 18; Pf growth 96h: 4.1µM*; Pf growth 48h: inconclusive

What do the screens show for `CC(C)c1ccc(Nc2ncccc2C(=O)O)cc1`?
Cycloheximide cs: 43*; LmPK inh: -13%; Shiga inhibitor: 15; Pf growth 96h: 20%; Pf growth 48h: 119%

How did CCOC(=O)c1sc(NC(=O)CN2C(=O)NC3(CC(C)CC(C)(C)C3)C2=O)c(C(=O)OCC)c1C (centres undefined) do in these assays?
Cycloheximide cs: -1; LmPK inh: 8%; Shiga inhibitor: 6; Pf growth 96h: 2.1µM*; Pf growth 48h: 8.3µM*

What do the screens show for `CCN1CCCC1CNC(=O)c1ccc2c(c1)N(Cc1ccccc1F)C(=O)c1ccccc1S2(=O)=O` (centres undefined)?
Cycloheximide cs: -4; LmPK inh: 2%; Shiga inhibitor: -7; Pf growth 96h: 11%; Pf growth 48h: 9.3µM*

Results for COC(=O)c1ccc(C(=O)OC)c(NC(=O)CN(c2ccccc2)S(=O)(=O)N(C)C)c1 ?
Cycloheximide cs: 0; LmPK inh: 10%; Shiga inhibitor: -4; Pf growth 96h: 0%; Pf growth 48h: inconclusive

What do the screens show for `Cc1cc(NC(=O)CSc2ccc(-c3nc4cc(C)c(C)cc4[nH]3)cn2)no1`?
Cycloheximide cs: 38*; LmPK inh: 0%; Shiga inhibitor: 60*; Pf growth 96h: 34%; Pf growth 48h: 3.3µM*

How did CC1(C)N=C(SCC(=O)Nc2ccccc2)C(c2ccc(Cl)cc2)=N1 do in these assays?
Cycloheximide cs: 6; LmPK inh: 6%; Shiga inhibitor: -22; Pf growth 96h: inconclusive; Pf growth 48h: -20%

What do the screens show for `OCCOCCN1CCN(C(c2ccccc2)c2ccc(Cl)cc2)CC1` (centres undefined)?
Cycloheximide cs: -2; LmPK inh: 4%; Shiga inhibitor: -17; Pf growth 96h: inconclusive; Pf growth 48h: inconclusive

What do the screens show for `Cc1ccc(S(=O)(=O)n2c(C)nc3cc(C)ccc32)cc1`?
Cycloheximide cs: -1; LmPK inh: 5%; Pf growth 96h: -6%; Pf growth 48h: -11%

What do the screens show for `COc1ccc(C(=O)Oc2c(CN3CCOCC3)cc(Cl)c3cccnc23)cc1`?
Cycloheximide cs: 6; LmPK inh: 1%; Shiga inhibitor: -16; Pf growth 48h: 15µM*

How did COc1ccc(CCNC(=O)c2cccc(S(=O)(=O)N3CCc4ccccc4C3)c2)cc1 do in these assays?
Pf growth 96h: inconclusive; Pf growth 48h: 9.3µM*

What do the screens show for `CCCC(=O)N/N=C1\CS(=O)(=O)N(C)c2ccsc21`?
Cycloheximide cs: 4; LmPK inh: 4%; Shiga inhibitor: 27; Pf growth 96h: 17%; Pf growth 48h: 30%

Results for CS(=O)(=O)N1CCN(c2ccc([N+](=O)[O-])cc2C(F)(F)F)CC1 ?
Cycloheximide cs: 8.9*; LmPK inh: -1%; Shiga inhibitor: 44; Pf growth 96h: 15%; Pf growth 48h: 8%

How did CSc1ccccc1NC(=O)c1cc(-c2ccc3c(c2)OCO3)on1 do in these assays?
Cycloheximide cs: 8; LmPK inh: -1%; Shiga inhibitor: 61*; Pf growth 96h: 75%; Pf growth 48h: 102%

How did COc1ccc(CN(C(=O)CN2C(=O)NC3(CCC(C)CC3)C2=O)C(C)Cc2cccs2)cc1 (centres undefined) do in these assays?
Pf growth 96h: 12µM*; Pf growth 48h: 9.3µM*

What do the screens show for `Cc1ccc(Cl)cc1N1CCN(C(=O)CSc2nnc3n2C(C)(C)Cc2ccccc2-3)CC1`?
Cycloheximide cs: -3; LmPK inh: -10%; Shiga inhibitor: -4; Pf growth 96h: inconclusive; Pf growth 48h: inconclusive

What do the screens show for `O=C(NCCCN1CCCC1=O)C1CCN(S(=O)(=O)c2c(Cl)cccc2Cl)CC1`?
Pf growth 96h: -5%; Pf growth 48h: -18%

What do the screens show for `O=C(NCC(=O)N(c1cccnc1)C(C(=O)NC1CCCC1)c1cccs1)c1ccco1` (centres undefined)?
Cycloheximide cs: -4; LmPK inh: 0%; Shiga inhibitor: -2; Pf growth 96h: inconclusive; Pf growth 48h: inconclusive

Results for O=C(Cc1ccccc1Cl)Nc1cccc(S(=O)(=O)N2CCOCC2)c1 ?
Cycloheximide cs: 0; LmPK inh: 3%; Shiga inhibitor: -7; Pf growth 96h: inconclusive; Pf growth 48h: 7%

Results for O=C(CSc1cccc[n+]1[O-])Nc1ccc2c(c1)OCCO2 ?
Cycloheximide cs: 16*; LmPK inh: 12%; Shiga inhibitor: 25; Pf growth 96h: 32%; Pf growth 48h: 30%

How did CCn1nc(C)c(Br)c1-c1nc(CS(=O)(=O)c2ccc(F)cc2)no1 do in these assays?
Cycloheximide cs: 7; LmPK inh: 1%; Shiga inhibitor: -3; Pf growth 96h: 49%; Pf growth 48h: 38%

How did O=C(OCc1ccccc1Cl)c1cccnc1Cl do in these assays?
Cycloheximide cs: 14; LmPK inh: -19%; Shiga inhibitor: 49; Pf growth 48h: 4%

Results for CN(C)c1ccc(-c2nnn(Cc3ccccc3Br)n2)cc1 ?
Cycloheximide cs: 17*; LmPK inh: 2%; Shiga inhibitor: 27; Pf growth 96h: inconclusive; Pf growth 48h: inconclusive

Results for COC(=O)c1cccc(Nc2ncnc3ccc(C)cc23)c1 ?
Cycloheximide cs: -3; LmPK inh: -1%; Shiga inhibitor: -13; Pf growth 96h: inconclusive
